Drawing on PubChem BioAssay (Tox21), this text covers Potency and cytotoxicity for 40 molecules.

Active and inactive are the calls of the source. Where a call stands in place of a potency, no number is given. Calls follow the shape of the dose curve; as a rule, active = well fitted activation curve with a large enough effect in the repeat runs; inconclusive = weak or mixed curves; inactive = flat fitted curve, though single readings scatter.

The test can be described thus: A CellTox Green Cytotoxicity Assay to monitor cytotoxicity in HEK293 cells - 0 hour (AID 1224869). Also: nearly all actives have a fitted effect of over 50% in size. To be noted: CellTox Green fluorescence; series mostly up to 76.8 µM. An excerpt: National Center for Advancing Translational Sciences [NCATS]
NIH Chemical Genomics Center [NCGC]
U.S. Environmental Protection Agency [EPA]
National Institutes of Environmental Health Sciences [NIEHS]
National Toxicology Program [NTP]
Cell-based models are critical for drug discovery. Determining the natural cytotoxic effects resulting from test compounds is an essential research activity. A CellTox Green Cytotoxicity Assay to monitor cytotoxicity in real time of continues cell culture during 40 hours of the compound treatment was used to screen Tox21 10K library compounds in Hek293 cells. CellTox Green Cytotoxicity Assay is a nonlytic, homogeneous, biofluorescent method to measure cytotoxicity in cell culture after experimental manipulation. The assay system uses a proprietary asymmetric cyanine dye that is excluded from viable cells but preferentially stains the dead cell's DNA. […] Viable cells produce no appreciable increases in fluorescence. Therefore, the fluorescence signal produced by the binding interaction with dead cell DNA is proportional to cytotoxicity.
The mixture of Hek293 cell suspension and reagents were dispensed at 600cells/6 ul/well in 1536-well tissue culture treated black solid bottom plates using a Multidrop dispenser. After the assay plates were incubated at a 37 C/5% CO2 incubator for 5 hours, 23 nL of compounds dissolved in DMSO, positive and negative controls was transferred to the assay plate by a pintool work station. The plates were incubated at 37 C for 40 hours. The fluorescence intensity were measured at 0h, 8h, 16h, 24h, 32h and 40h time points using ViewLux plate reader during compound treatment.
Take `COc1nccnc1CC(C)C`: the Potency entry was “inactive”.

Consider `COc1ccccc1C=O`, for which the Potency result was “inactive”.

For `CCc1ccc(O)c(C(C)(C)C)c1`, the Potency result is “inactive”.

Take `CCN(CC)CCOc1ccc(C(O)(Cc2ccc(Cl)cc2)c2ccc(C)cc2)cc1` (stereo not given): the Potency result was “inactive”.

`CCNc1nc(NC(C)CC)nc(OC)n1` (stereo not given): the Potency result is “inactive”.

As for `CCOCOCC`, the Potency result is “inactive”.

In the case of `C=CC(=C)CC/C=C(\C)CCC=C(C)C`, the cytotoxicity was 0.448% [at 15.8 µM] (inactive).

For the molecule `CCCCCCOc1ccc(O)cc1`, the Potency entry is “inactive”.

Regarding `CCC1CCCCC1`, the Potency entry is “inactive”.

For `CCC(C)(C)c1cc(O)c(C(C)(C)CC)cc1O`, the Potency entry is “inactive”.

`S=P(N1CC1)(N1CC1)N1CC1`: the Potency entry is “inactive”.

As for `O=C(O)CC(=O)O`, the Potency result is “inactive”.

In the case of `CCOC(=O)COc1ccc(C)cc1`, the Potency result is “inactive”.

For the molecule `S=C(SSSSSSC(=S)N1CCCCC1)N1CCCCC1`, the cytotoxicity was -0.227% [at 15.8 µM] (inactive).

On to `CCC(C)c1ccccc1` (stereo not given), for which the Potency entry was “inactive”.

Regarding `OCCN1CN(CCO)CN(CCO)C1`, the Potency result was “inactive”.

For the molecule `O[C@@H](c1cc(C(F)(F)F)nc2c(C(F)(F)F)cccc12)[C@H]1CCCCN1`, the Potency entry is “inactive”.

In the case of `CN(C)CCOC(c1ccccc1)c1ccccc1` (tested in a mixture with another compound), the Potency entry is “inactive”.

In the case of `CCc1ccc(C)nc1`, the Potency entry was “inactive”.

Take `Brc1ccccc1-c1ccccc1`: the Potency entry was “inactive”.

For the molecule `C[C@]12CC[C@H]3C(=CCc4cc(O)ccc43)[C@@H]1CCC2=O`, the Potency entry was “inactive”.

For the molecule `CCCCCCCCCCCCCCCC`, the Potency entry is “inactive”.

As to `CCCCCCCCCCCCCCCCCO`, the cytotoxicity was -13.6% [at 15.8 µM] (inactive).

Consider `CCCCCCCOC(=O)c1ccccc1C(=O)OCCCCCCC`, for which the Potency result was “inactive”.

Consider `Cc1cnccn1`, for which the Potency result is “inactive”.

For `COc1ccc2sc(C(=O)Nc3nnn[nH]3)c(OC(C)C)c2c1`, the Potency entry was “inactive”.

As for `O=C1OC(=O)c2ccc3c4c(ccc1c24)C(=O)OC3=O`, the Potency result was “inactive”.

As for `COC(=O)C1=C(C)NC(C)=C(C(=O)OCCCN2CCC(c3ccccc3)(c3ccccc3)CC2)C1c1cccc([N+](=O)[O-])c1` (stereo not given), the Potency entry was “inactive”.

In the case of `Cc1ccc(-n2[nH]c(C)c(N=Nc3cccc(-c4cccc(C(=O)O)c4)c3O)c2=O)cc1C`, the Potency entry was “inactive”.

As for `CC(C)c1ccccc1N`, the Potency entry is “inactive”.

On to `CN(Cc1cc(Br)cc(Br)c1N)C1CCCCC1`, for which the Potency result is “inactive”.

On to `Cc1cc(C)c(C=O)c(C)c1`, for which the Potency entry was “inactive”.

As to `CC(NCCC(c1ccccc1)c1ccccc1)c1ccccc1` (stereo not given), the Potency result is “inactive”.

Take `C[C@H]1O[C@@H](O[C@H]2[C@@H](O)C[C@H](O[C@H]3[C@@H](O)C[C@H](O[C@H]4CC[C@@]5(C)[C@H](CC[C@@H]6[C@@H]5C[C@@H](O)[C@]5(C)[C@@H](C7=CC(=O)OC7)CC[C@]65O)C4)O[C@@H]3C)O[C@@H]2C)C[C@H](O)[C@@H]1O`: the Potency result was “inactive”.

As for `CC(C(O)c1ccccc1)N(C)CCOC(c1ccccc1)c1ccccc1` (stereo not given), the Potency result was “inactive”.

As for `O=Cc1ccc(F)cc1`, the Potency entry is “inactive”.

In the case of `CCCOc1sc(C(=O)N2CCC(c3cc(CN)ccc3F)CC2)c(C)c1Br`, the Potency entry was “inactive”.

Turning to `CCCCNc1c(C(=O)OCC)c(C)nc2c1cnn2CC`, the Potency entry was “inactive”.

In the case of `CCCC(C)CCC(C)=O` (stereo not given), the Potency result is “inactive”.

For `Cc1cccc(Br)c1`, the Potency entry was “inactive”.
